# Data published in the supplement of paper PMC8728848.
# About 410 targets per protein were measured; listed, in parts, are those with the strongest signals and a random draw of the rest.
# B1: Pbx2 (Cryptococcus neoformans) (protein)
# chain: AVSPLPSSTELVFYSQKRRRRRICSTATGSLSTPDPTRMTSDPYKRVGMRFSSVPRLLITFLSLLLLVSAAPPCVRFADYDSINQMFIDGGPGTKVLLCPNRLYRLSGPIIFTAADQEIATYGYPTGSERAVLRVEGRNTATAIQGDCRRCARVSVKNLVVDGNRKKLGRMRDFQLATGLVVLGGNEGQSIQNSWIKNPRGFTAIHIREGDKLQCSGARVEKNEIGPVGEEYDPEKDGDDPEMSPLGRPLADGVSIACRDSFIRDNTFRDNTDAAIVVYCSPGTLIHANHIFAQSLSAMAGILMVDSTPFNGDYTGTVVRSNIIDAVSRTIRVGIGIGPTVWSDDTETILTGGSVIGNGLKGRYMGYGIAAAGLKQWTIKDNWDEAKHEGRKSARCFDEPVNPDPIGLLYNRPTMEDCTVQSGFADHDFQYLVCIDGLYDKTNPPKHDPAPLAHDPSPTNAQEDNTVQQDGGDSKSKSIEQPREASDIEAEPSVEKMFSTGSEMMDDVLEHSHQRMHEVIDHLSRRIDILGAASAGKGSGDSKISEVLDPAMSSHLEKLQRKIEHLEFSLRSQIETAIQLRSAIQGWDQEMALVTDWEYDILLDVRHKLELSSYPHDQPLDPRLMRGQSYLNNEAVLVDDHSHPSLEGENLRAMSDRARLNANEEA
# Tests used:
# Assay in all cases: glycan array binding signal (z-score within array); higher = stronger binding
# Conditions in all cases: glycan notation: IUPAC condensed, linker removed
# [1] = biological target: Fuc(a1-2)Gal(b1-4)[Fuc(a1-3)]GlcNAc(b1-3)GalNAc
# In short: (§1)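 The Consortium for Functional Glycomics database supplied 3228 glycan arrays, of which those lacking an available protein sequence were dropped. The binding signal, a within-array Z-score, was averaged across arrays of the same protein sequence and across linkers. Negative scores can be read as non-binding.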
# [2] = biological target: Fuc(a1-2)Gal6S(b1-3)GlcNAc6S
# In short: as §1
# [3] = biological target: Fuc(a1-2)Gal6S(b1-4)Glc
# In short: as §1
# [4] = biological target: Fuc(a1-2)[Gal(a1-3)]Gal(b1-3)GlcNAc(b1-2)Man(a1-3)[Fuc(a1-2)[Gal(a1-3)]Gal(b1-3)GlcNAc(b1-2)Man(a1-6)]Man(b1-4)GlcNAc(b1-4)GlcNAc
# In short: as §1
# [5] = biological target: Fuc(a1-2)[Gal(a1-3)]Gal(b1-3)GlcNAc(b1-3)GalNAc
# In short: as §1
# [6] = biological target: Fuc(a1-3)[Gal(b1-4)]GlcNAc
# In short: as §1
# [7] = biological target: Fuc(a1-3)[Gal(b1-4)]GlcNAc(b1-2)Man
# In short: as §1
# [8] = biological target: Fuc(a1-3)[Gal(b1-4)]GlcNAc(b1-2)Man(a1-3)[Fuc(a1-3)[Gal(b1-4)]GlcNAc(b1-2)Man(a1-6)]Man(b1-4)GlcNAc(b1-4)GlcNAc
# In short: as §1
# [9] = biological target: Fuc(a1-3)[Gal3S(b1-4)]GlcNAc
# In short: as §1
# [10] = biological target: Fuc(a1-3)[GalNAc(b1-4)]GlcNAc
# In short: as §1
# [11] = biological target: Gal(a1-3)Gal(b1-3)[Fuc(a1-4)]GlcNAc(b1-2)Man(a1-3)[Gal(a1-3)Gal(b1-3)[Fuc(a1-4)]GlcNAc(b1-2)Man(a1-6)]Man(b1-4)GlcNAc(b1-4)GlcNAc
# In short: as §1
# [12] = biological target: Gal(a1-3)Gal(b1-4)GlcNAc
# In short: as §1
# [13] = biological target: Gal(b1-3)GlcNAc(b1-2)Man(a1-3)[GlcNAc(b1-4)][Gal(b1-3)GlcNAc(b1-2)Man(a1-6)]Man(b1-4)GlcNAc(b1-4)GlcNAc
# In short: as §1
# [14] = biological target: Gal(b1-3)GlcNAc(b1-3)GalNAc
# In short: as §1
# [15] = biological target: Gal(b1-4)GlcNAc(b1-3)Gal(b1-3)GlcNAc
# In short: as §1
# [16] = biological target: Gal(b1-4)GlcNAc(b1-3)Gal(b1-4)GlcNAc(b1-2)Man(a1-3)[Gal(b1-4)GlcNAc(b1-3)Gal(b1-4)GlcNAc(b1-2)Man(a1-6)]Man(b1-4)GlcNAc(b1-4)GlcNAc
# In short: as §1
# [17] = biological target: Gal(b1-4)GlcNAc(b1-3)Gal(b1-4)GlcNAc(b1-3)Gal(b1-4)GlcNAc
# In short: as §1
# [18] = biological target: Gal(b1-4)GlcNAc(b1-3)Gal(b1-4)GlcNAc(b1-3)Gal(b1-4)GlcNAc(b1-2)Man(a1-3)[Gal(b1-4)GlcNAc(b1-3)Gal(b1-4)GlcNAc(b1-3)Gal(b1-4)GlcNAc(b1-2)Man(a1-6)]Man(b1-4)GlcNAc(b1-4)GlcNAc
# In short: as §1
# [19] = biological target: Gal(b1-4)GlcNAc(b1-3)Gal(b1-4)GlcNAc(b1-3)[Gal(b1-4)GlcNAc(b1-3)Gal(b1-4)GlcNAc(b1-6)]GalNAc
# In short: as §1
# [20] = biological target: Gal3S6S(b1-4)GlcNAc6S
# In short: as §1
# [21] = biological target: Gal4S(b1-4)GlcNAc
# In short: as §1
# [22] = biological target: Gal4S6S(b1-4)GlcNAc
# In short: as §1
# [23] = biological target: Gal6S(b1-3)GlcNAc6S
# In short: as §1
# [24] = biological target: Gal6S(b1-4)GlcNAc6S
# In short: as §1
binder,measurement,setting,value
B1,glycan array binding signal (z-score),[1],5.82
same,glycan array binding signal (z-score),[2],3.8
same,glycan array binding signal (z-score),[3],-0.497
same,glycan array binding signal (z-score),[4],-0.446
same,glycan array binding signal (z-score),[5],-0.12
same,glycan array binding signal (z-score),[6],-0.094
same,glycan array binding signal (z-score),[7],-0.041
same,glycan array binding signal (z-score),[8],0.271
same,glycan array binding signal (z-score),[9],0.057
same,glycan array binding signal (z-score),[10],-0.291
same,glycan array binding signal (z-score),[11],-0.392
same,glycan array binding signal (z-score),[12],-0.346
same,glycan array binding signal (z-score),[13],0.625
same,glycan array binding signal (z-score),[14],0.091
same,glycan array binding signal (z-score),[15],-0.114
same,glycan array binding signal (z-score),[16],4.98
same,glycan array binding signal (z-score),[17],0.154
same,glycan array binding signal (z-score),[18],4.44
same,glycan array binding signal (z-score),[19],2.83
same,glycan array binding signal (z-score),[20],6.21
same,glycan array binding signal (z-score),[21],-0.339
same,glycan array binding signal (z-score),[22],2.65
same,glycan array binding signal (z-score),[23],3.95
same,glycan array binding signal (z-score),[24],2.56
